“And” between values parts separate entries of the source, which are not always exact repeats. Equal entries are not always repeated. Hit rate of the full screen: of about 5,500 compounds, about 2,000 (36%) were called active. Not shown: some 18% with an inconclusive outcome. No stated cut-off is given here; in the data, active means normalized growth mostly below about 0.91 (no sharp cut-off); inconclusive means no clear call, values can overlap the other calls; inactive means mostly above about 0.92. Some of the results follow.
Assay: chemical genetic growth profiling, strain panel (AID 1159580);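 further: tested at 20 µM; growth read once vehicle control cultures reached saturation at 30 °C; 1 = growth at the plate median or of vehicle wells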
Details: S. cerevisiae deletion strains, growth OD
[1] = locus YMR263W, strain SAP30, stronger effect = lower value
[2] = locus YMR307W, strain GAS1, stronger effect = lower value
[3] = locus YPL055C, strain LGE1, stronger effect = lower value
[4] = locus YPL241C, strain CIN2, stronger effect = lower value

Measured: normalized growth

CC(C(=O)O)c1ccc(CC2CCCC2=O)cc1 (configuration not stated)
inactive: locus YAL013W, strain DEP1, stronger effect = lower value 0.985 | locus YAL040C, strain CLN3, stronger effect = lower value 0.995 | locus YCL061C, strain MRC1 (second series), stronger effect = lower value 1 | locus YDR363W, strain ESC2, stronger effect = lower value 1 | locus YER002W, strain NOP16, stronger effect = lower value 0.988 | locus YGR078C, strain PAC10, stronger effect = lower value 1.02 | locus YGR229C, strain SMI1, stronger effect = lower value 1.01 | locus YJR075W, strain HOC1, stronger effect = lower value 1.01 | [1] 1 | [2] 0.999 | locus YNL128W, strain TEP1, stronger effect = lower value 0.976 | locus YNL175C, strain NOP13, stronger effect = lower value 1.01 | locus YNL197C, strain WHI3, stronger effect = lower value 1.02 | locus YNL224C, strain SQS1, stronger effect = lower value 0.979 | locus YNL322C, strain KRE1, stronger effect = lower value 1.01 | locus YOR083W, strain WHI5 (second series), stronger effect = lower value 0.981 | [3] 0.974 | [4] 1.01

CC(=O)OC1CCC23C(=O)OC45CCC(C6=CC(=O)OC6)C4(C)CCC2C5CCC3(O)C1 (configuration not stated)
inactive: locus YAL021C, strain ccr4, stronger effect = lower value 1 | locus YAL026C, strain drs2, stronger effect = lower value 0.979 | locus YAL030W, strain snc1, stronger effect = lower value 0.996 | locus YBL061C, strain skt5, stronger effect = lower value 0.975 | locus YBR009C, strain hhf1, stronger effect = lower value 0.998 | locus YBR021W, strain FUR4, stronger effect = lower value 1 | locus YBR023C, strain chs3, stronger effect = lower value 0.991 | locus YBR171W, strain sec66, stronger effect = lower value 0.953 | locus YBR229C, strain ROT2, stronger effect = lower value 1.01 | locus YBR231C, strain swc5, stronger effect = lower value 0.987 | locus YBR279W, strain paf1, stronger effect = lower value 1.01 | locus YCL011C, strain gbp2, stronger effect = lower value 1 | locus YCL016C, strain dcc1, stronger effect = lower value 1.04 | locus YCL029C, strain bik1, stronger effect = lower value 1.02 | locus YCL061C, strain MRC1, stronger effect = lower value 0.997 | locus YCL069W, strain vba3, stronger effect = lower value 0.979 | locus YCR088W, strain abp1, stronger effect = lower value 0.986 | locus YDL005C, strain med2, stronger effect = lower value 0.98 | locus YDL035C, strain GPR1, stronger effect = lower value 1.05 | locus YDL040C, strain nat1, stronger effect = lower value 0.99 | locus YDL074C, strain BRE1, stronger effect = lower value 1.1 | locus YDL101C, strain DUN1, stronger effect = lower value 1.01 | locus YDL185W, strain tfp1, stronger effect = lower value 0.992 | locus YDL192W, strain arf1, stronger effect = lower value 1.03 | locus YDR001C, strain nth1, stronger effect = lower value 0.991 | locus YDR069C, strain doa4, stronger effect = lower value 0.963 | locus YDR101C, strain arx1, stronger effect = lower value 1 | locus YDR137W, strain rgp1, stronger effect = lower value 1.03 | locus YDR159W, strain sac3, stronger effect = lower value 0.961 | locus YDR162C, strain NBP2, stronger effect = lower value 1.03 | locus YDR195W, strain ref2 0.943 | locus YDR297W, strain sur2, stronger effect = lower value 0.987 | locus YDR318W, strain mcm21, stronger effect = lower value 1.02 | locus YDR334W, strain swr1, stronger effect = lower value 0.959 | locus YDR335W, strain msn5, stronger effect = lower value 0.992 | locus YDR388W, stronger effect = lower value 0.998 | locus YDR392W, strain spt3, stronger effect = lower value 0.962 | locus YDR502C, strain sam2, stronger effect = lower value 1.02 | locus YEL003W, strain gim4, stronger effect = lower value 0.988 | locus YEL037C, strain rad23, stronger effect = lower value 0.97 | locus YEL061C, strain CIN8 (second series), stronger effect = lower value 0.981 | locus YER015W, strain faa2, stronger effect = lower value 0.977 | locus YER016W, strain bim1, stronger effect = lower value 0.994 | locus YER110C, stronger effect = lower value 0.997 | locus YER111C, strain swi4, stronger effect = lower value 0.95 | locus YER155C, strain BEM2 (second series), stronger effect = lower value 0.968 | locus YER155C, strain BEM2, stronger effect = lower value 1 | locus YER167W, strain BCK2, stronger effect = lower value 1.01 | locus YFR010W, strain ubp6, stronger effect = lower value 0.959 | locus YGL078C, strain dbp3, stronger effect = lower value 1 | locus YGL086W, strain mad1, stronger effect = lower value 1 | locus YGL167C, strain pmr1, stronger effect = lower value 0.978 | locus YGL173C, strain kem1, stronger effect = lower value 0.972 | locus YGL227W, strain vid30, stronger effect = lower value 0.994 | locus YGL240W, strain doc1, stronger effect = lower value 0.973 | locus YGL248W, strain PDE1, stronger effect = lower value 1.06 | locus YGL253W, strain hxk2, stronger effect = lower value 0.98 | locus YGR135W, strain pre9, stronger effect = lower value 0.997 | locus YGR252W, strain gcn5, stronger effect = lower value 1 | locus YHR013C, strain ard1, stronger effect = lower value 0.994 | locus YHR027C, strain rpn1, stronger effect = lower value 0.971 | locus YHR030C, strain SLT2, stronger effect = lower value 1.02 and 0.956 | locus YHR079C, strain IRE1 (second series), stronger effect = lower value 0.994 | locus YHR079C, strain IRE1, stronger effect = lower value 0.984 | locus YHR094C, strain hxt1, stronger effect = lower value 1 | locus YHR129C, strain ARP1, stronger effect = lower value 1.02 | locus YHR142W, strain chs7, stronger effect = lower value 1.02 | locus YHR200W, strain rpn10, stronger effect = lower value 1.01 | locus YIL066C, strain RNR3, stronger effect = lower value 1.03 | locus YIL073C, strain SPO22, stronger effect = lower value 1.11 | locus YIL125W, strain kgd1, stronger effect = lower value 1.02 | locus YIR030C, strain dcg1, stronger effect = lower value 1 | locus YJL092W, strain hpr5, stronger effect = lower value 0.971 | locus YJL095W, strain BCK1 (second series), stronger effect = lower value 0.96 | locus YJL095W, strain BCK1, stronger effect = lower value 1.08 and 0.965 | locus YJL115W, strain asf1, stronger effect = lower value 0.979 | locus YJL129C, strain trk1, stronger effect = lower value 0.973 | locus YJL134W, strain LCB3, stronger effect = lower value 1.01 | locus YJL154C, strain vps35, stronger effect = lower value 0.988 | locus YJL164C, strain tpk1, stronger effect = lower value 1.04 | locus YJL166W, strain qcr8, stronger effect = lower value 0.977 | locus YJL168C, strain set2, stronger effect = lower value 1.01 | locus YJL187C, strain SWE1 (second series), stronger effect = lower value 1.02 | locus YJR043C, strain POL32, stronger effect = lower value 1.05 | locus YJR066W, strain TOR1, stronger effect = lower value 0.883 | locus YKL009W, strain mrt4, stronger effect = lower value 1.02 | locus YKL068W, stronger effect = lower value 1.01 | locus YKL085W, strain MDH1 (second series), stronger effect = lower value 1 | locus YKL085W, strain MDH1, stronger effect = lower value 1 | locus YKL160W, strain elf1, stronger effect = lower value 1.06 | locus YKR001C, strain vps1, stronger effect = lower value 1.02 | locus YKR026C, strain gcn3, stronger effect = lower value 0.976 | locus YKR091W, strain srl3, stronger effect = lower value 0.994 | locus YLL001W, strain dnm1, stronger effect = lower value 1.01 | locus YLL026W, stronger effect = lower value 0.996 | locus YLL041C, strain sdh2, stronger effect = lower value 0.966 | locus YLR027C, strain aat2, stronger effect = lower value 0.988 | locus YLR039C, strain RIC1, stronger effect = lower value 1.23 | locus YLR058C, strain SHM2, stronger effect = lower value 1.02 | locus YLR102C, strain apc9, stronger effect = lower value 0.994 | locus YLR113W, strain HOG1, stronger effect = lower value 1.01 | locus YLR221C, strain rsa3, stronger effect = lower value 0.981 | locus YLR258W, strain gsy2, stronger effect = lower value 1 | locus YLR262C, strain YPT6 (second series), stronger effect = lower value 1.01 | locus YLR268W, strain sec22, stronger effect = lower value 1.02 | locus YLR320W, strain mms22, stronger effect = lower value 0.988 | locus YLR342W, strain FKS1 (second series), stronger effect = lower value 1.06 | locus YLR342W, strain FKS1, stronger effect = lower value 0.995 | locus YLR357W, strain rsc2, stronger effect = lower value 0.973 | locus YLR370C, strain arc18, stronger effect = lower value 0.986 | locus YLR371W, strain rom2, stronger effect = lower value 1.02 | locus YLR384C, strain iki3, stronger effect = lower value 0.997 | locus YLR418C, strain cdc73, stronger effect = lower value 1.06 | locus YML016C, strain PPZ1, stronger effect = lower value 1.01 | locus YML032C, strain rad52, stronger effect = lower value 1.01 | locus YML120C, strain ndi1, stronger effect = lower value 1.01 | locus YML124C, strain tub3, stronger effect = lower value 1.01 | locus YMR058W, strain fet3, stronger effect = lower value 0.988 | locus YMR078C, strain ctf18, stronger effect = lower value 1.01 | locus YMR125W, strain sto1, stronger effect = lower value 0.992 | locus YMR129W, stronger effect = lower value 0.986 | locus YMR205C, strain PFK2, stronger effect = lower value 1.01 | locus YMR223W, strain ubp8, stronger effect = lower value 1 | locus YMR231W, strain pep5, stronger effect = lower value 0.97 | [1] 1.01 | [2] 1.16 | locus YNL067W, strain RPL9B, stronger effect = lower value 0.999 | locus YNL071W, strain lat1, stronger effect = lower value 0.994 | locus YNL183C, strain NPR1, stronger effect = lower value 0.922 | locus YNL209W, strain ssb2, stronger effect = lower value 0.996 | locus YNL233W, strain BNI4, stronger effect = lower value 1.05 | locus YNL248C, strain rpa49, stronger effect = lower value 0.989 | locus YNL250W, strain rad50, stronger effect = lower value 1.03 | locus YNL271C, strain bni1, stronger effect = lower value 1.02 | locus YNL298W, strain CLA4, stronger effect = lower value 1.01 | locus YNL307C, strain MCK1, stronger effect = lower value 1.02 | locus YNL322C, strain KRE1 (second series), stronger effect = lower value 0.987 | locus YNR049C, strain mso1, stronger effect = lower value 0.967 | locus YNR052C, strain pop2, stronger effect = lower value 0.996 | locus YOL006C, strain TOP1, stronger effect = lower value 1.28 | locus YOL012C, strain htz1 0.952 | locus YOL147C, strain pex11, stronger effect = lower value 1.02 | locus YOR001W, strain rrp6, stronger effect = lower value 0.929 | locus YOR061W, strain CKA2, stronger effect = lower value 1.02 | locus YOR069W, strain VPS5, stronger effect = lower value 1 | locus YOR070C, strain gyp1, stronger effect = lower value 0.982 | locus YOR080W, strain dia2, stronger effect = lower value 0.98 | locus YOR083W, strain WHI5, stronger effect = lower value 1.06 | locus YOR106W, strain vam3, stronger effect = lower value 1.05 | locus YOR136W, strain idh2, stronger effect = lower value 0.997 | locus YOR144C, strain elg1, stronger effect = lower value 1 | locus YOR184W, strain ser1, stronger effect = lower value 1.02 | locus YOR231W, strain MKK1, stronger effect = lower value 0.976 | locus YOR265W, strain rbl2, stronger effect = lower value 0.996 | locus YOR270C, strain vph1, stronger effect = lower value 1 | locus YOR290C, strain snf2, stronger effect = lower value 1.02 | locus YOR316C, strain cot1, stronger effect = lower value 1.02 | locus YPL051W, strain arl3, stronger effect = lower value 0.967 | [3] 1.09 | locus YPL078C, strain atp4, stronger effect = lower value 1.06 | locus YPL106C, strain sse1, stronger effect = lower value 1 | locus YPL240C, strain hsp82, stronger effect = lower value 0.979 | [4] 1.02 | locus YPL256C, strain CLN2, stronger effect = lower value 0.975 | locus YPR119W, strain clb2, stronger effect = lower value 0.999 | locus YPR141C, strain kar3, stronger effect = lower value 0.997 | locus YPR163C, strain tif3, stronger effect = lower value 1.01 | locus YPR167C, strain met16, stronger effect = lower value 1.02 | strain wtn01, stronger effect = lower value 1

— PubChem BioAssay AID1159580 (chemical genetic matrix, 2015)
